Where a name gives a salt, the structure may show the parent alone. ± gives the standard deviation of the averaged measurements.
Tests used:
Assay in all cases: growth (OD600 after 10 h); higher = more growth (less inhibition)
[1] = test system: E. coli TESEC Alr+ wild-type control; details: compound 0.1 mM; raw OD600 reference: median of DMSO wells 0.241, cell-free background 0.041
Description: (§1)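 TESEC Mtb Alr E. coli, or the Alr+ wild-type control, in 384-well plates with Prestwick library compounds at 0.1 mM and 1% DMSO, across arabinose induction levels of 1E3 to 1E7 nM. Growth is read as OD600 after 10 h at 37 °C in triplicate biological replicates.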

E. coli TESEC Mtb Alr [2] = details: compound 0.1 mM
Description: as §1

E. coli TESEC Mtb Asd = details: compound 0.1 mM
Description: (§2)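 TESEC E. coli strains in which the native enzyme is deleted and replaced by arabinose-inducible Mtb Asd, DapB, CysH or TrpD, each grown in its selective medium. Strains were screened against the Prestwick library at 0.1 mM and 1% DMSO in 384-well format at low and high arabinose induction. Growth is read as OD600 after 10 h in triplicate.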

E. coli TESEC Mtb Alr [3] = details: compound 0.1 mM; remark: listed apart in the source
Description: (§3)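 TESEC Mtb Alr E. coli (ΔaraC ΔtolC ΔentC Δalr ΔdadX, arabinose-inducible Mtb Alr) or the Alr+ wild-type control strain, grown in defined M9-fructose medium without D-alanine in 96-well plates with Prestwick library compounds at 0.1 mM and 1% DMSO. Low Alr induction is 0.1 µM arabinose and high induction is 10 mM arabinose.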

[4] = test system: E. coli TESEC Alr+ wild-type control; details: compound 0.1 mM; raw OD600 reference: median of DMSO wells 0.49, cell-free background 0.052
Description: as §3

E. coli TESEC Mtb DapB = details: compound 0.1 mM
Description: as §2

[5] = arabinose 1000 nM, raw OD600 reference: median of DMSO wells 0.294, cell-free background 0.041
[6] = arabinose 10000 nM, raw OD600 reference: median of DMSO wells 0.264, cell-free background 0.041
[7] = arabinose 100000 nM, raw OD600 reference: median of DMSO wells 0.201, cell-free background 0.041
[8] = arabinose 1000000 nM, raw OD600 reference: median of DMSO wells 0.193, cell-free background 0.041
[9] = arabinose 10000000 nM, raw OD600 reference: median of DMSO wells 0.146, cell-free background 0.041
[10] = arabinose induction (level): High, raw OD600 reference: median of DMSO wells 0.331, cell-free background 0.041
[11] = arabinose induction (level): Low, raw OD600 reference: median of DMSO wells 0.417, cell-free background 0.041
[12] = arabinose 100 nM, raw OD600 reference: median of DMSO wells 0.413, cell-free background 0.052
[13] = arabinose 10000000 nM, raw OD600 reference: median of DMSO wells […], cell-free background 0.052

Row | Structure (SMILES) | growth [1] | growth (E. coli TESEC Mtb Alr [2]; [5]) | growth (E. coli TESEC Mtb Alr [2]; [6]) | growth (E. coli TESEC Mtb Alr [2]; [7]) | growth (E. coli TESEC Mtb Alr [2]; [8]) | growth (E. coli TESEC Mtb Alr [2]; [9]) | growth (E. coli TESEC Mtb Asd; [10]) | growth (E. coli TESEC Mtb Asd; [11]) | growth (E. coli TESEC Mtb Alr [3]; [12]) | growth (E. coli TESEC Mtb Alr [3]; [13]) | growth [4] | growth (E. coli TESEC Mtb DapB; arabinose induction (level): High, raw OD600 reference: median of DMSO wells […], cell-free background 0.041) | growth (E. coli TESEC Mtb DapB; arabinose induction (level): Low, raw OD600 reference: median of DMSO wells 0.227, cell-free background 0.041)
1 | CC(C)[N+](C)(CCC(C(N)=O)(c1ccccc1)c1ccccc1)C(C)C [Isopropamide iodide] | 0.211 ± 0.003 | 0.285 ± 0.0086 | 0.248 ± 0.0032 | 0.199 ± 0.015 | 0.147 ± 0.0039 | 0.142 ± 0.0052 | 0.268 ± 0.036 | 0.41 ± 0.036 | 0.399 ± 0.025 | 0.331 ± 0.013 |  |  | 
2 | COc1ccc(CCN2CCC(Nc3nc4ccccc4n3Cc3ccc(F)cc3)CC2)cc1 [Astemizole] | 0.041 ± 0.00045 | 0.0406 ± 0.00056 | 0.04013 ± 0.00025 | 0.0411 ± 0.0019 | 0.04007 ± 0.00031 | 0.0404 ± 0.0002 | 0.0477 ± 0.0029 | 0.053 ± 0.004 | 0.176 ± 0.22 | 0.0525 ± 0.0011 |  |  | 
3 | C[C@@H]1C[C@@H]([C@H](O)CC2CC(=O)NC(=O)C2)C(=O)[C@@H](C)C1 [Cycloheximide] | 0.25 ± 0.014 | 0.314 ± 0.018 | 0.268 ± 0.006 | 0.195 ± 0.009 | 0.186 ± 0.011 | 0.157 ± 0.0081 | 0.469 ± 0.0092 | 0.443 ± 0.042 | 0.394 ± 0.033 | 0.33 ± 0.013 | 0.529 ± 0.06 |  | 
4 | CCCC(C)(COC(N)=O)COC(=O)NC(C)C (stereo not given) [Carisoprodol] | 0.237 ± 0.008 | 0.287 ± 0.011 | 0.283 ± 0.0077 | 0.211 ± 0.014 | 0.198 ± 0.0098 | 0.142 ± 0.0024 | 0.268 ± 0.02 | 0.322 ± 0.083 | 0.403 ± 0.01 | 0.341 ± 0.015 |  |  | 
5 | O=C(CCCN1CCC(n2c(=O)[nH]c3ccccc32)CC1)c1ccc(F)cc1 [Benperidol] | 0.181 ± 0.0021 | 0.269 ± 0.0074 | 0.263 ± 0.0054 | 0.179 ± 0.036 | 0.135 ± 0.0025 | 0.149 ± 0.0063 | 0.357 ± 0.062 | 0.434 ± 0.086 | 0.411 ± 0.016 | 0.26 ± 0.02 | 0.407 ± 0.02 |  | 
6 | CCC1(C)CC(=O)NC(=O)C1 [Bemegride] | 0.237 ± 0.0029 | 0.299 ± 0.023 | 0.253 ± 0.00095 | 0.227 ± 0.039 | 0.191 ± 0.0055 | 0.135 ± 0.0098 | 0.318 ± 0.043 | 0.46 ± 0.0049 | 0.4 ± 0.019 | 0.363 ± 0.02 |  |  | 
7 | C[C@]12CC[C@@H]3c4ccc(OC(=O)N(CCCl)CCCl)cc4CC[C@H]3[C@@H]1CC[C@@H]2O [Estramustine] | 0.248 ± 0.0012 | 0.306 ± 0.011 | 0.284 ± 0.01 | 0.212 ± 0.011 | 0.147 ± 0.009 | 0.1686 ± 0.00066 | 0.207 ± 0.025 | 0.189 ± 0.049 | 0.396 ± 0.014 | 0.31 ± 0.0085 |  |  | 
8 | COc1cccc(C2(O)CCCCC2CN(C)C)c1 (stereo not given) [Tramadol hydrochloride] | 0.238 ± 0.0082 | 0.308 ± 0.012 | 0.271 ± 0.0049 | 0.193 ± 0.0059 | 0.193 ± 0.012 | 0.1352 ± 0.00092 | 0.31 ± 0.028 | 0.403 ± 0.065 | 0.4058 ± 0.0034 | 0.327 ± 0.016 |  |  | 
9 | C[C@]12CC[C@H](O)C[C@@H]1CC[C@@H]1[C@@H]2CC[C@]2(C)C(=O)CC[C@@H]12 [Epiandrosterone] | 0.126 ± 0.0063 | 0.12 ± 0.0055 | 0.107 ± 0.0061 | 0.0943 ± 0.0019 | 0.0694 ± 0.0019 | 0.0859 ± 0.0011 | 0.0929 ± 0.015 | 0.168 ± 0.018 | 0.353 ± 0.043 | 0.109 ± 0.0099 |  |  | 
10 | CC(=O)NC1CCSC1=O (racemic) [N-Acetyl-DL-homocysteine Thiolactone] | 0.253 ± 0.013 | 0.312 ± 0.021 | 0.2598 ± 0.0021 | 0.222 ± 0.031 | 0.185 ± 0.005 | 0.144 ± 0.0094 | 0.29 ± 0.041 | 0.451 ± 0.01 | 0.402 ± 0.0097 | 0.35 ± 0.02 |  |  | 
11 | C[N+]1(C)[C@@H]2CC[C@H]1C[C@@H](OC(=O)C(CO)c1ccccc1)C2 (stereo not given in full) [Methylatropine nitrate] | 0.232 ± 0.013 | 0.283 ± 0.017 | 0.247 ± 0.0037 | 0.206 ± 0.0059 | 0.2 ± 0.007 | 0.14 ± 0.0059 | 0.286 ± 0.02 | 0.438 ± 0.022 | 0.391 ± 0.011 | 0.355 ± 0.012 |  |  | 
12 | CCOC(=O)c1cncn1[C@H](C)c1ccccc1 [Etomidate] | 0.202 ± 0.0032 | 0.244 ± 0.0088 | 0.275 ± 0.013 | 0.214 ± 0.03 | 0.181 ± 0.01 | 0.14 ± 0.0078 | 0.43 ± 0.029 | 0.378 ± 0.076 | 0.41 ± 0.0073 | 0.341 ± 0.0035 |  |  | 
13 | CCC(=O)O[C@@](Cc1ccccc1)(c1ccccc1)[C@@H](C)CN(C)C [Levopropoxyphene napsylate] | 0.178 ± 0.0045 |  |  |  |  |  | 0.169 ± 0.019 | 0.388 ± 0.047 | 0.4145 ± 0.0027 | 0.323 ± 0.013 | 0.566 ± 0.042 |  | 
14 | C=CC[C@]1(O)CC[C@H]2[C@@H]3CCC4=CC(=O)CCC4=C3C=C[C@@]21C [Altrenogest] | 0.132 ± 0.0045 |  |  |  |  |  | 0.148 ± 0.027 | 0.126 ± 0.021 | 0.376 ± 0.0056 | 0.134 ± 0.011 |  | 0.148 ± 0.002 | 0.162 ± 0.006
15 | CC[C@@H](CO)NC(=O)[C@@H]1C=C2c3cccc4[nH]cc(c34)C[C@H]2N(C)C1 [Methylergometrine maleate] | 0.227 ± 0.0031 | 0.262 ± 0.0081 | 0.207 ± 0.0073 | 0.279 ± 0.0098 | 0.119 ± 0.0017 | 0.178 ± 0.0023 | 0.228 ± 0.051 | 0.267 ± 0.069 | 0.4 ± 0.0081 | 0.359 ± 0.0099 |  |  | 

Reference: the supplement of paper PMC9262897, “Low-cost anti-mycobacterial drug discovery using engineered E. coli” (Nature Communications, 2022)
